Measured values as given in PubChem BioAssay AID2685 (National Center for Advancing Translational Sciences (NCATS), 2010).
The whole screen tested about 320,000 compounds, of which about 2,100 (0.66%) were called active. Inconclusive results (about 53%) are left out. The call rests on the fitted dose curve; in most records, active means well fitted inhibition curve with a large enough effect in the signal ratio, with a control signal flat (not every such curve was filed as active); inconclusive means small, poorly fitted or top-dose-only effect, or effect the other way, or a change in a side signal; inactive means flat fitted curve, though single readings scatter; the % refers to the signal ratio. Many of the other results were omitted from the sample, so actives are more common in it than they were.

Assay: qHTS Assay for Lipid Storage Modulators in Drosophila S3 Cells;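 on cell number change: cells counted by Cell Tracker Red CMTPX staining in the red channel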; on lipid storage change, negative = inhibition: on the % scale 0 is the no-effect control and ±100 the full control effect
Conditions: BODIPY lipid droplet fluorescence, 18-24 h, cells fed with added oleic acid; cell number change: measured here: cell count max response; series mostly up to 46.1 µM; lipid storage change, negative = inhibition: at the top concentration
Method in brief: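 Laser-scanning cytometry quantifies lipid droplet accumulation (500–530 nm total intensity; droplet/cell object ratio) in oleic acid-fed (400 uM added) Drosophila S3 cells treated with a concentration series. 20 uM Triacsin C defined 100% inhibition.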
Potency means the concentration at half of the fitted maximal effect.

Row | Structure (SMILES) | Potency | outcome | cell number change [%] | lipid storage change, negative = inhibition
1 | Cc1cccc(C)c1NC(=O)CN(C)C(=O)/C=C/c1cccs1 |  |  | -17 | 26% (inactive)
2 | COc1cc(C(C[N+](=O)[O-])c2c(C)[nH]c3ccccc23)ccc1O (stereo unspecified) |  |  | 20.5 | 6.04% (inactive)
3 | O=C(c1ccc(N2C(=O)C3CC=C(Cl)CC3C2=O)cc1)N1CCOCC1 (stereo unspecified) |  |  | 30 | -4.16% (inactive)
4 | COc1ccc(NS(=O)(=O)c2cc(NC(=O)Cc3c(F)cccc3Cl)ccc2OC)cc1 |  |  | -6.83 | 6.88% (inactive)
5 | CCc1nc(SCC(=O)Nc2ccccc2)c2c(=O)n(C)c(=O)n(C)c2n1 | 7.31 µM (active) |  | -27.3 | 
6 | Clc1nnc(N2CCCCC2)c2ccccc12 |  | inactive |  | 
7 | Cc1ccccc1NS(=O)(=O)c1ccc(C(=O)N2CCCCCC2)cc1 |  |  | 4.54 | 24.1% (inactive)
8 | O=C(COc1cccc(C(F)(F)F)c1)Nc1cccnc1 |  |  | 28.7 | -7.09% (inactive)
9 | Cc1cccc(C)c1OCC(=O)N1CC2(C)CC1CC(C)(C)C2 (stereo unspecified) |  | inactive | 24 | 
10 | COc1ccc([N+](=O)[O-])cc1NC(=O)CSc1nc(C)c(C)c(C)n1 |  |  | 1.59 | 7.69% (inactive)
11 | COc1ccccc1CNC(=O)CN(C)S(=O)(=O)c1ccc2c(c1)c(=O)n(C)c(=O)n2C | 9.2 µM (active) |  |  | 
12 | CC(Oc1cc2oc(=O)c3c(c2cc1Cl)CCC3)C(=O)NCCN1CCOCC1 (stereo unspecified) |  |  | 9.27 | -12.3% (inactive)
13 | CCC(=O)N1CCc2cc(OC)c(OC)cc2C1COc1ccccc1OC (stereo unspecified) |  |  | -0.404 | -23.2% (inactive)
14 | CC(=O)Nc1ccc(S(=O)(=O)N(C)CC(=O)OCC(=O)N2CCc3ccccc32)cc1 | 20.6 µM (active) |  | -7.07 | 
15 | O=[N+]([O-])c1ccc(/C=N/N=C/c2ccc([N+](=O)[O-])o2)o1 |  |  | 21.7 | 13.8% (inactive)
16 | O=C(CN1C(=O)c2ccccc2C1=O)OCCOCCN=C1NS(=O)(=O)c2ccccc21 |  | inactive | 10.2 | 
17 | CC(=O)NC1(C(F)(F)F)C(=O)Nc2c1c(=O)n(C)c(=O)n2C (stereo unspecified) |  |  | -13.1 | -1.58% (inactive)
18 | O=[N+]([O-])c1ccc(NC(=S)N2CCOCC2)cc1 |  |  | -10.6 | -4.46% (inactive)
19 | CCN(CC)CCCN1C(=O)C(O)=C(C(=O)c2sc(C)nc2C)C1c1ccc(C)o1 (stereo unspecified) |  |  | 0.178 | 0.201% (inactive)
20 | Cn1c(=O)c(/C=C/c2ccc(F)cc2)nc2ccccc21 |  |  | -1.08 | -6.81% (inactive)
21 | Cc1cc(C)nc(/N=C(\N)N2CCCCC2)n1 |  |  | -8.98 | -9.41% (inactive)
22 | O=C(Nc1ccc(C2CCCCC2)cc1)C1CCN(c2ncccn2)CC1 |  | inactive | -8.69 | 
23 | CCOc1ccc(NS(=O)(=O)c2cc(C(=O)N3CC(C)OC(C)C3)ccc2C)cc1 (stereo unspecified) |  |  |  | 17.9% (inactive)
24 | CCn1cnc2c(Nc3cc(F)cc(F)c3)nc(C#N)nc21 | 0.651 µM (active) |  | -24.3 | 

Row | Structure (SMILES) | Potency | outcome | cell number change [%] | lipid storage change, negative = inhibition
25 | O=C1CC(N2CCN(c3ccc(F)cc3)CC2)C(=O)N1c1ccc(F)cc1 (stereo unspecified) |  |  | -10.9 | 0.693% (inactive)
26 | CC(=O)c1cccc(NC(=O)c2sc(Cl)nc2C)c1 |  |  | 12.6 | -14.7% (inactive)
27 | Cn1cc(C(=O)N/N=C/c2c(O)ccc3ccccc23)ccc1=O |  |  | -26.3 | 17% (inactive)
28 | O=C(CSc1nc2ccccc2o1)Nc1nncs1 | 16.4 µM (active) |  | 24.7 | 
29 | CC(=O)c1ccc(NC(=O)CCNC(=O)c2ccccc2Cl)cc1 |  | inactive |  | 
30 | CN1CCN(NC(=O)Nc2cc(Cl)cc(Cl)c2)CC1 | 4.61 µM (active) |  |  | 
31 | Nc1nnc(SCc2ccccc2F)s1 |  |  | 16.1 | 20.7% (inactive)
32 | CC(c1ccccc1)n1c(CCCO)nc2ccccc21 (stereo unspecified) |  |  | -13.2 | 0.218% (inactive)
33 | Cc1ccc(C(=O)O)cc1S(=O)(=O)N1CCC(C(=O)O)CC1 |  |  | -0.135 | 16% (inactive)
34 | Cc1ccc(S(=O)(=O)NC2=NCCCCC2)cc1 |  |  | -2.65 | 7.54% (inactive)
35 | COC(=O)c1ccccc1NC(=O)N1CCN(c2ccccc2F)CC1 |  |  | 25.6 | 13.5% (inactive)
36 | O=C(NNC(=O)c1ccc2ccccc2c1O)Nc1ccc(F)cc1 |  |  | 22.7 | -1.42% (inactive)
37 | O=C(CCCc1ccccc1)c1ccc2c(c1)OCCO2 |  |  | -0.322 | 5.96% (inactive)
38 | O=C(CCc1nnc2n(Cc3ccc(F)cc3)c(=O)c3ccccc3n12)N1CCN(c2ccccn2)CC1 | 13 µM (active) |  | -18.8 | 
39 | N#C/C(=C\c1c(N2CCCCCC2)nc2ccccn2c1=O)C(=O)NC1CCS(=O)(=O)C1 (stereo unspecified) |  |  |  | 20.6% (inactive)
40 | COC(=O)c1ccc(COc2ccccc2OC)o1 |  |  | -9.22 | 20.1% (inactive)
41 | CCN1C(=O)[C@@H]2[C@@H](c3ccc(-c4ccc(F)cc4)cc3)N3CCC[C@@]3(C(=O)OC)[C@@H]2C1=O |  |  | -18.3 | 6.74% (inactive)
42 | COc1cccc(/C=C2\SC(=S)N(CCC(=O)N3CCCCC3CCO)C2=O)c1 (stereo unspecified) | 8.2 µM (active) |  | -19.7 | 
43 | Cc1ccc(S(=O)(=O)N/N=C\C=C\c2ccccc2)cc1 |  |  |  | 7.89% (inactive)
44 | CCc1ccc(NS(=O)(=O)c2cccs2)cc1 |  | inactive |  | 
45 | Cc1c(NC(=O)CSc2ccccc2C(=O)Nc2cccnc2)c(=O)n(-c2ccccc2)n1C |  | inactive | 13.8 | 
46 | O=C1C2CCCN2C(c2cccs2)N1c1ccc(Cl)cc1 (stereo unspecified) |  |  | 6.57 | 11.3% (inactive)
47 | O=C(COc1ccc([N+](=O)[O-])cc1)Nc1ccc(N2CCN(C(=O)c3ccco3)CC2)cc1 | 2.06 µM (active) |  | -6.49 | 
